This is an account of results in the supplement of paper PMC6555819.

For the assay, the system named is VDR:RXRa (NR concentration 270 nM, RXRa partner concentration 90 nM). Nature of the assay: PBM binding z-score (relative to random genomic background probes); higher = stronger binding; sequences stand for … in GC…GCGATTGACAGCGTAGAATGAAGG
Here is the method:
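Protein-binding microarray (Agilent 4x180K custom design, double-stranded 60-nt probes: 5' GC cap, 34-nt variable region, 24-nt constant primer region; full probe sequence given). Purified or IVT nuclear receptor:RXRα heterodimers (3:1 NR:RXRα, mostly 270:90 nM) or homodimers were incubated for 1 h in PBS with 2% milk and no ligand, then detected with Alexa488 antibodies. Fluorescence from o1-orientation probes (~5 replicates averaged) was converted to z-scores against 500 random hg19 background probes. Variable regions are seed direct-repeat (DR0–DR5) sites, all their single-nucleotide variants and half-site ablations.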
For the sequence CCGAGTAGGTTATGTGGCATTCAGGCAACGGTGA, the PBM binding z-score was -0.184. CCTGCTAGGTCATGGTGAGCTAATCTACAGTATG had a PBM binding z-score of 1.37. Regarding ACTAGCAGGCCAAGGGTCACTAAAGATTAGTCCG, the PBM binding z-score worked out at 2.62. To CCTTACGGGTCACTGACAGGCTATAGCATTTGGA belongs 3.07; to TTACCAAGGAGAGCTGAGGTCGTTGATCCAACTC, 1.15; to AGAACGAGCGCAATGAGTTGATAGCACGGGTGGC, -0.0491. Next, CGAACTAGGCCATTGACAGGACAGTGAATAGTAA: -0.259; TAGCCTAGGTCAGAACGGGCCAGTATACGCTATA: 0.299; TTACCAAGGTGGAGGTCGTTGATCCCTCTGTAGA: 1.65.

TCTGTTAGTTGAAGGGCAACCGACGAGTCCGTTT registered a PBM binding z-score of 0.902. To CGTCCAAGGTTAGCAGGTCAGTGAAAGCGACGTG belongs 1. Next, ACAAACAGGTGATGAAGGTAACTCAGGCTATCAT: 0.56; CCTAGTTGGTCAAAGTCACACACGCTATAGGTAC: 0.996. TCTAGTTGGTCAAAGGTCACACCCTCGAAATGCG returned a PBM binding z-score of 5.06. As to AGTCAAAGCTCAGGACGAGGTAACGTAAAGCACG, the PBM binding z-score was -0.317. Take CCTAGCAGGCCAGGGTCACTCTAGCATTTCGCTT: the PBM binding z-score turned out to be 2.45. As to TCTTGTAGATAAATAGAGGTTAAGAAAGTGCGCT, the PBM binding z-score stood at 1.87. The sequence TCCAGCAGGCCAGAGGGTCACTCAAGAGGTACGG gave a PBM binding z-score of 1.34. For the sequence CCTACTGGGCCACGAAACGTCATTGATTCAGTGA, the PBM binding z-score is -0.697. TCATATAAGTAAAAGGTGAAAGTCGGTGTGGTAA returned a PBM binding z-score of 1.24. Next, TCTTGTAGATGAGCAGGTTAAGAAAGCTGGCCAA: -0.0672. ACTAGCTGGCCAAGGGTCACTCAAGATTAGTCCG registered a PBM binding z-score of 2.59. In turn, CCTAGCAGGCCAAGCTGGGTCACTCAAGGCTTGA returned a PBM binding z-score of 0.17. To AGAATGAGGTTATGCGTAGATCAGGGAAGAAAGT belongs 1.15; to ACTTATGGGTCAACGAGGTTATAGCACGCGTATA, 7.43. The sequence AGAACGAGGACAATGAGTTGATAGCACGGGTGGC returned a PBM binding z-score of 1.75. To GCTGCTAGGTCAGGTTGGTCAGCTAGCGGGTACG belongs 0.267; to CAAACTAGGTCATGGTCAAAGTCGGTTTGTGCCA, 2.18; to GCTTGTAGATCAAGGTTAAAAAAGACTAAGCTAA, 0.328. With GCATATAGGTGATACAAGGTGAAAGTCCGATTGT, the PBM binding z-score came to 0.445. The sequence CCAATTAGTTGACCATAAGGGCAACCGAAGCTCG came in with a PBM binding z-score of 0.678.

For the sequence CCTACTGGGCCATCAGGTCATTGATATCAACGTT, the PBM binding z-score came to 1.81. With CCAGACAGGTGAGAAGGTAGCTCAGCCTCGATTA, the PBM binding z-score was -0.387.

With CCGACTGGGGCATAAGCTTACCATAAGCCAGCCC, the PBM binding z-score was -0.79. To CGAACTTGGTCAAGGACAGTGAATCTCCGCACGC belongs -0.245; to CGAACTAGGTCAGAACAGGACAATGAAGGATGAT, 1.11. ATATGTAGGTAAGCTGGGGTCATTCAGACTAGGC: the PBM binding z-score was determined as 5.49. Sequence CCTAGCAGGCCAATCTGGGTCACTCAAGGCTTGA registered a PBM binding z-score of 0.724. The sequence CCTGCTAGGTCAGGGTCAGCTAATCTACAGTATG gave a PBM binding z-score of 2.86. The sequence CAAACTAGGTCAAAGGACAAAGTCGAGCCAACCA had a PBM binding z-score of 1.96.
